# ± gives the standard deviation of the averaged measurements.
# Tested on: Listeria monocytogenes 10403S
# Assay: growth inhibition relative to ceftriaxone-alone control; higher = stronger potentiation of ceftriaxone growth inhibition
# Settings: 10 µM; ceftriaxone 1 ug/ml; 12 h
# 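Also: End-point A600 read in BHI broth at 37 °C with 2% DMSO, inhibition computed as (1 − OD with compound plus ceftriaxone ÷ OD with ceftriaxone only) × 100.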
row,Structure (SMILES),growth inhibition
1,Cn1cnc(N)c2ncnc1-2 [3-Methyladenine],4.53 ± 5.3%
2,CC(C)n1nc(-c2ccc3oc(N)nc3c2)c2c(N)ncnc21,-0.352 ± 1.4%
3,Cn1cnc2c(F)c(Nc3ccc(Br)cc3Cl)c(C(=O)NOCCO)cc21 [AZD6244 (Selumetinib)],0.682 ± 22%
4,O=C1NC(=O)C(c2ccc(Cl)cc2)=C1Nc1ccc(Cl)c(C(=O)O)c1,6.2 ± 5.4%
5,N#Cc1c(NC(=O)c2ccc(F)cc2)sc2c1CCCC2,1.2 ± 5.5%
6,Nc1cccc(-c2cc3c(Oc4cccc(O)c4)ncnc3[nH]2)c1,-3.72 ± 8.2%
7,FC(F)c1nc2ccccc2n1-c1nc(N2CCOCC2)nc(N2CCOCC2)n1,19.6 ± 15%
8,Nc1nccc(C#Cc2cncnc2Nc2ccc(OCc3cccc(F)c3)c(Cl)c2)n1,8.9975 ± 0.0066%
9,N#Cc1cccc(Nc2ncc(-c3ccccc3)o2)c1,-4.01 ± 1.7%
10,Nc1nc(-c2cccc(Cl)c2)c(-c2ccc3ncccc3n2)s1,-7.03 ± 7.3%
11,N#Cc1cccc(Nc2nccc(-c3cnn4ncccc34)n2)c1,-0.568 ± 0.54%
12,CN1CCN(c2cccc(Nc3nc4c(-c5ccc(S(C)(=O)=O)cc5)cccn4n3)c2)CC1,69 ± 27%
13,O=C1Nc2ccccc2/C1=C/Nc1ccc2[nH]c(=O)[nH]c2c1,7.54 ± 1.1%
14,Fc1ccc(-c2nn3ccccc3c2-c2ccncc2)cc1,20.7 ± 8.6%
15,Cc1cnc(NC(=O)Nc2cc(Br)c(C)cc2OC[C@@H]2CNCCO2)cn1,61.8 ± 50%
16,CS(=O)(=O)Nc1cccc(-c2ccc3c(NC(=O)C4CC4)n[nH]c3c2)c1,-6.98 ± 15%
17,CC(C)c1ccc(-c2cc(-c3c[nH]nc3-c3ccccn3)ccn2)cc1,-6.81 ± 3%
18,Nc1nccc(-c2c(-c3ccc(F)cc3)ncn2CCCN2CCOCC2)n1,-1.02 ± 0.073%
19,O=C(O[C@H]1CN[C@H](C#Cc2cc3ncnc(Nc4ccc(Cc5ccccc5)cc4)c3s2)C1)N1CCOCC1,-6.43 ± 10%
20,NC(=O)c1sc(-n2cnc3cc(C(F)(F)F)ccc32)cc1OCc1ccccc1Br,-7.84 ± 1.8%
21,COCC(=O)NC/C=C/c1ccc2ncnc(Nc3ccc(Oc4ccc(C)nc4)c(C)c3)c2c1,-5.16 ± 23%
22,O=C(NC1CCNCC1)c1n[nH]cc1NC(=O)c1c(Cl)cccc1Cl,13.4 ± 5.9%
23,CNC(=O)c1cc(Oc2ccc(NC(=O)Nc3ccc(Cl)c(C(F)(F)F)c3)c(F)c2)ccn1 [Regorafenib (BAY 73-4506)],85.5 ± 3.7%
24,O=C(O)[C@]1(Cc2cccc(Nc3nccs3)n2)CC[C@@H](Oc2cccc(Cl)c2F)CC1,89.4 ± 3%

# — the supplement of paper PMC5641865, “A screen for kinase inhibitors identifies antimicrobial imidazopyridine aminofurazans as specific inhibitors of the Listeria monocytogenes PASTA kinase PrkA” (The Journal of Biological Chemistry, 2017)
